Most compounds without a hit are left out; they make up all but 4.9% or so of the library.
NLRP3 yeast inh – NALP3 inflammasome inhibitors in reconstituted yeast, primary screen, luminescence, uHTS. 330,000 tested, 0.39% active. Yeast reconstituted NLRP3/ASC/caspase-1, beta-gal luminescence, 24 h. inhibition, % at 10 µM;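 active = inhibition of 50% or more; inactive = inhibition below 50%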
NALP1 yeast inh – NALP1 inflammasome inhibitors in reconstituted yeast, colorimetric, S. cerevisiae, triplicate retest; 280,000 tested, 0.61% active; inhibition, % at 10 µM; S. cerevisiae NALP1/ASC/caspase-1 growth, X-gal OD620, 72 h; in the data active = inhibition mostly above about 24%, no sharp cut-off; inactive = mostly below about 32%
tim10-1 inh – growth inhibitors of tim10-1 mutant yeast, primary screen, luminescence, uHTS; S. cerevisiae tim10-1 ts strain growth, BacTiter-Glo, 24 h; inhibition, % at 20 µM; 330,000 tested, 2.2% active;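 active = inhibition of at least 40%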;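 also: mutant grown at 25 °C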
tim23-1 inh – growth inhibitors of tim23-1 mutant yeast, primary screen, luminescence, uHTS; S. cerevisiae tim23-1 growth, BacTiter-Glo luminescence, 24 h; inhibition, % at 20 µM; 330,000 tested, 1.3% active; AID 463212, 2010;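 active = growth inhibition of the mutant yeast at or above 50%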;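 also: temperature-sensitive mutant grown at 25 °C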
SKKanGAS inh – S. pyogenes SKKanGAS growth inhibitors in kanamycin, primary screen, streptokinase expression inhibitor project, SKKanGAS strain, BacTiter-Glo luminescence; AID 1662, 2009; inhibition, % at 7.5 µM; 300,000 tested, 1.3% active; 6 h;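 active = mean replicate score, as percent of positive control median, at least 50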;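 also: strain carries kanamycin resistance gene driven by streptokinase promoter and grows in 40 µg/ml kanamycin; loss of luminescence reflects streptokinase promoter inhibition or plain growth inhibition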
TIM10 inh – growth inhibitors of isogenic TIM10 control yeast, primary screen, counter-screen for tim10-1 yeast inhibitor project, luminescence, uHTS | S. cerevisiae TIM10 strain growth, BacTiter-Glo luminescence, 24 h | inhibition, % at 10 µM | 330,000 tested, 1.4% active | AID 463195, 2010;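 active = inhibition of 40% or more at the single tested concentration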;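 also: wild-type TIM10 isogenic control strain grown at permissive 25 °C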
tim23-1 confirm – tim23-1 mutant yeast growth inhibitors, confirmation, luminescence, single concentration; shares compounds with tim23-1 inh; S. cerevisiae tim23-1 growth, BacTiter-Glo luminescence, 24 h; inhibition, % at 20 µM; 4,400 tested, 83% active;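 active = inhibition above about 39% in either of two replicate wells at 20 µM, limit read from the data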;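 also: temperature-sensitive tim23-1 mutant grown at 25 °C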
Hits are given with their value; - = inactive; . = not tested or not shown.

SMILES	NLRP3 yeast inh	NALP1 yeast inh	tim10-1 inh	tim23-1 inh	SKKanGAS inh	TIM10 inh	tim23-1 confirm
O=C(/C(=C/O)N=Nc1ccccc1)c1ccncc1	-	-	-	56	-	-	-
Cc1ccc(C(=O)Nc2nc(C(C)(C)C)cs2)s1	-	-	-	52	-	-	42
COc1ccc(O)c(C(=O)c2cnn(C(=O)c3cc(C)oc3C)c2)c1	-	-	-	58	-	-	55
Cc1c(C(=O)n2cnc3ccccc32)cccc1[N+](=O)[O-]	-	-	-	-	-	-	.
CC(=O)c1ccc(N2CCN(C(=S)Nc3cccc(Cl)c3)CC2)cc1	-	-	-	96	-	-	-
COc1cc(C2CC(c3cccs3)=NN2C(=O)CCl)ccc1OC(F)F (configuration not stated)	-	-	-	56.0	-	-	43.8
CN(CCc1ccccn1)C(=O)CC1C(=O)NCCN1Cc1cccc(F)c1 (configuration not stated)	-	-	-	-	-	-	.
NC(=O)CSc1nnnn1-c1cccc(Cl)c1	-	-	-	-	-	-	.
COc1nn(-c2ccccc2)c(=O)c(Cl)c1Cl	-	-	-	51	-	-	-
Cc1nc(Nc2ccc3c(c2)OCCO3)c2c(C)c(C)sc2n1	-	-	-	55	-	-	49
Cc1ccc(C(=O)c2coc3ccc(O)c(Cl)c23)cc1	-	-	-	-	-	-	.
Brc1cccc(-c2n[nH]c(-c3ccccc3)n2)c1	-	29	-	69	-	-	48
O=[N+]([O-])c1cc(Br)c(Nc2ccccc2)c([N+](=O)[O-])c1	-	-	-	54	-	-	-
CCOc1cc2c(C#N)c(N3CCCC3)nc(N)c2c(N)n1	-	.	-	-	-	-	.
CN(C)c1cnn(-c2ccccc2)c(=O)c1Cl	-	-	-	-	-	-	.
Cc1ccc(C(C)C)c(OCc2nn(CC(=O)c3ccc(Cl)cc3)c3[n+]2CCCCC3)c1	-	-	-	-	-	-	.
COc1ccc(OC)c(C(=O)c2coc3ccc(O)c(CN(C)C)c23)c1	-	-	-	-	-	-	.
CC1CCC(NC(=O)c2cc(C3CC3)nn2-c2ccccc2)CC1 (configuration not stated)	-	.	-	50	.	-	46
CC(=O)c1ccc(NC(=S)N2CCN(c3cccc(Cl)c3)CC2)cc1	-	-	-	-	-	-	.
CN=C1S/C(=C\c2cccc(Cl)c2Cl)C(=O)N1C	-	.	-	50	-	-	60
CCOC(=O)c1c(C=O)c2sc(C)cc2n1C	-	-	-	53	-	-	45
COc1ccc(-c2cc(-c3ccc(O)cc3)nc(N)c2C#N)cc1	-	-	-	-	-	-	.
CCN(Cc1ccccc1)C(=O)c1ccc(C)c(S(=O)(=O)N2CCCCC2)c1	-	.	-	50	.	-	-
CCc1ccccc1N(CC(=O)NC1CCCC1)C(=O)CNC(=O)c1cccs1	-	-	-	-	-	-	.
COc1ccccc1C(=O)COC(=O)Cc1ccccc1F	-	.	-	52.2	.	-	53.5
SMILES	NLRP3 yeast inh	NALP1 yeast inh	tim10-1 inh	tim23-1 inh	SKKanGAS inh	TIM10 inh	tim23-1 confirm
CC(=O)C1=C(C)N(Cc2ccccc2)C(=O)N[C@H]1c1ccco1	-	-	-	-	-	-	.
CC(=O)COc1cccc2ccc(/C=C/c3ccc(Br)s3)nc12	-	-	-	55	-	-	45
COc1ccc(-c2cc(C3CCN(CC(O)C(F)(F)F)CC3)[nH]n2)cc1 (configuration not stated)	-	-	-	-	-	-	.
COc1cccc(C(O)C2OC(=O)c3ccccc32)c1OC (configuration not stated)	-	.	-	-	-	-	.
COc1cccc(CN(C)C(=O)c2cc(COc3c(F)cccc3F)on2)c1	-	-	-	-	-	-	.
Cc1nn(-c2ccccc2)c2c1C(c1cccs1)C(C#N)=C(N)O2 (configuration not stated)	-	-	-	61	-	-	60
O=C(Nc1ccc(Cl)cc1)c1ccc2c(=O)n3c(nc2c1)CCCCC3	-	-	-	-	-	-	.
O=[N+]([O-])c1cc(CN2CCOCC2)c2cccnc2c1O	.	-	.	.	.	.	.
COc1ccc(-n2c(/C=C3\C(=O)N(C)c4ccccc43)nc3ccccc3c2=O)cc1	-	.	-	-	-	-	.
Cc1ccc(C(=O)N2CCc3ccccc3C2)cc1S(=O)(=O)N1CCOCC1	-	-	-	-	-	-	.
COc1ccc(OC)c(C(=O)c2coc3cc(Br)c(O)c(Br)c23)c1	-	.	-	58	-	-	46
O=C(Nc1ccccc1-c1ccccc1)NC1CC2CCCC(C1)N2CCc1ccccc1 (configuration not stated)	-	-	-	-	-	-	.
O=C(Nc1cccc(F)c1)c1cccnc1NCCc1ccccc1	-	-	-	54	-	-	54
CCCCCCCCC[n+]1cccc2c3ccccc3ccc21	-	-	-	-	-	-	.
CCCC(O)(c1ccc(Cl)cc1)C(CN1CCOCC1)c1ccc(Cl)cc1 (configuration not stated)	-	-	-	57	-	-	-
O=C(Cc1cccs1)Nc1ccc(F)c(S(=O)(=O)N2CCOCC2)c1	-	.	-	-	.	-	.
Cc1ccc(N2C(=O)CC(Sc3nc(C)cc(C)n3)C2=O)cc1 (configuration not stated)	-	-	-	-	-	-	.
O=C(CC(=O)c1ccccc1O)c1ccc(F)cc1	-	-	-	60.9	-	-	57.2
COc1ccc(CCNC(=O)CN(c2ccccc2OC)S(C)(=O)=O)cc1OC	-	-	-	-	-	-	.
COc1ccc(N(C(=O)CNC(=O)c2cccs2)C(C(=O)NC2CCCC2)c2cccnc2)cc1 (configuration not stated)	-	-	-	50	-	-	-
O=C(/C=C/c1cccc(Cl)c1Cl)OCC(=O)N1CCOCC1	-	.	-	-	.	-	.
O=C(CCC1CCCC1)Nc1cc(C(F)(F)F)ccc1N1CCOCC1	-	.	-	-	-	-	.
COc1ccccc1NC(=S)NCCSc1ccc(Cl)cc1	-	-	-	54	-	-	50
CCCn1nc(NC(=O)C2CCCO2)c2cc3cccc(C)c3nc21 (configuration not stated)	-	.	-	52	-	-	43
CC(C)C(=O)Nc1ncc(Cc2cccc(Cl)c2)s1	-	-	-	55	-	-	40
CN(C)C(=O)c1c(NC(=O)c2ccco2)sc2c1CCCCC2	-	-	-	60	-	-	49
Cc1ccn2cc(C(=O)Nc3ccccc3N3CCOCC3)nc2c1	-	-	-	56	-	-	41
CSc1ccc(S(=O)(=O)NC2CCCCCC2)cc1	-	-	-	53	-	-	48
